# Source: PubChem (National Center for Advancing Translational Sciences (NCATS))
# Hits are enriched below; roughly 19% of the tested compounds scored in any of these assays.
# S-ASM inh = inhibitors of human secretory acid sphingomyelinase; Potency, µM (titrated, usually from 57.5 µM), for inactives: at the top dose activity change, negative = inhibition, usual class: inhibitors; P17405; hit rate 0.006% among 340,000; placental ASM, HMU-PC fluorogenic substrate, 60 min; further: potency means the concentration at half of the fitted maximal effect
# Target sequence (P17405 47-631 limits assumed): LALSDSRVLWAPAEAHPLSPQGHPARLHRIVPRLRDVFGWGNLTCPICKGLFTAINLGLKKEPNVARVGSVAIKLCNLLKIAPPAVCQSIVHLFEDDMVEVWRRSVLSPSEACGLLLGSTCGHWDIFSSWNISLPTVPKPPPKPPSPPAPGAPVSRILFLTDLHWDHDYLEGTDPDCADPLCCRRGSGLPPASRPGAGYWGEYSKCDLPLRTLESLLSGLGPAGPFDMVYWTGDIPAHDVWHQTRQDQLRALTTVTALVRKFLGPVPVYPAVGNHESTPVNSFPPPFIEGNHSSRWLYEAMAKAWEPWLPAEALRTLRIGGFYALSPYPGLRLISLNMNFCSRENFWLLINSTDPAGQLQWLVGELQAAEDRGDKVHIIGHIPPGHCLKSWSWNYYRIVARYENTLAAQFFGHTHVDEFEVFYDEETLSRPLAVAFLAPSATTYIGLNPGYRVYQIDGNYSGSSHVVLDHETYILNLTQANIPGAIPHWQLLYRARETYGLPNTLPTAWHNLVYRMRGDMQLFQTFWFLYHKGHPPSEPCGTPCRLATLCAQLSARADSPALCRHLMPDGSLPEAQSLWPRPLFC
#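 Fluorogenic HMU-PC substrate (9 uM final) is turned over by placental ASM in 60 min at 37 C after a 10 min compound preincubation. Reaction ended by alkaline stop (pH 10), with fluorescence read at 386/447 nm.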
# HepG2 viability = kills HepG2 cells in TGF-b inhibitor counter-screen. HepG2 CAGA-GFP viability, ATP luminescence, 18 h. Potency, µM (doses to about 46.1 µM), without a hit: at the top dose activity change, negative = cytotoxicity, most hits filed as cytotoxic. hit rate 0.76% among 410,000. AID 588856; further: potency means the concentration at half of the fitted maximal effect
#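 CellTiter-Glo luminescence gave cytotoxicity after 18 hours at 37 degrees C. The cells were HepG2 CAGA-GFP in 1% FBS DMEM, stimulated with 500 pg/mL TGF-beta after compound addition. %Activity was normalised to no-cell wells (complete cell-killing) and DMSO (no toxicity), and curves were fitted and classified.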
# DT40 TDP1 CPT = growth inhibition of DT40 Tdp1-/-;hTDP1 cells with camptothecin (screen for TDP1 inhibitors) | chicken DT40 Tdp1-/-;hTDP1 cells + 20 nM CPT, ATP luminescence, 48 h | Potency, µM (top dose mostly 46.2 µM), inactives show top-dose activity change, negative = growth inhibition, actives largely listed as inhibitors | hit rate 12% among 420,000 | AID 686979; further: potency means the concentration at half of the fitted maximal effect; on the % scale 0 is the no-effect control and ±100 the full control effect; nearly all actives have a fitted effect of over 55% in size
#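 Chicken DT40 Tdp1-/- cells stably complemented with human TDP1 were seeded at 400 cells/well in medium containing 20 nM camptothecin, exposed to pin-transferred compounds, and grown at 37 °C for at least 48 hr. Viability was read as ATP luminescence.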
# TDP1 cell noCPT = qHTS for Inhibitors of human tyrosyl-DNA phosphodiesterase 1 (TDP1): qHTS in cells in absence of CPT. Potency, µM (titrated, usually from 46.2 µM), without a hit: top-dose activity change, negative = growth inhibition, most hits filed as inhibitors. hit rate 15% among 420,000. DT40 Tdp1-/- hTDP1 cells, no CPT, ATP luminescence, 48 h; further: potency means the concentration at half of the fitted maximal effect; on the % scale 0 is the no-effect control and ±100 the full control effect; nearly all actives have a fitted effect of over 55% in size
#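 Chicken DT40 Tdp1-/- cells complemented with human TDP1, screened without camptothecin (DMSO vehicle only), 400 cells/well. Compounds pin-transferred, cells incubated at 37 °C for at least 48 hr. Growth read as ATP-dependent luminescence (CellTiter-Glo, 30 min at RT).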
# IL-1B inflam inh = blocks inflammasome-driven IL-1 beta release | THP-1 LPS/ATP IL-1B secretion, AlphaLISA, 16 h; hits give low values | activity change, % at 57.5 µM | hit rate 4.7% among 360,000 | AID 743279; in the data active means activity change below about -50%; inconclusive means mostly about -30% to -49%; further: on the % scale 0 is the no-effect control and ±100 the full control effect
#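 Secreted IL-1B measured by AlphaLISA bead assay after 16 h compound exposure of THP-1 cells; compounds (final up to 57.5 uM) added 1 h before LPS (250 ng/mL) and ATP (1.25 mM) stimulation; lower signal means less secretion.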
# TGFb SMAD3 inh = blocks TGF-b signaling; HepG2 CAGA-GFP TGF-b/SMAD3 reporter, GFP fluorescence, 18 h; TGF-beta stimulated, 500 pg/mL final; Potency, µM (series often up to 46.1 µM), for the others: at the highest dose activity, negative = inhibition, hits mostly inhibitors; hit rate 1.2% among 410,000; further: potency means the concentration at half of the fitted maximal effect; on the % scale 0 is the no-effect control and ±100 the full control effect; nearly all actives have a fitted effect of over 65% in size
#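 Read-out: total well GFP (ex488/em500-530) summed from mean per-cell fluorescence. Cells: HEPG2 CAGA-GFP, 1% FBS DMEM, 18 h at 37 degrees C with 500 pg/mL final TGF-beta. Unstimulated wells served as the full-inhibition control; stimulated DMSO wells = 0%.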
# An asterisk follows results filed as active; i = inactive; ? = inconclusive; · = no result shown. Unless noted, the call rests on the fitted dose curve; in most records, active means well fitted curve in the direction sought with a large enough effect; inconclusive means small, poorly fitted or top-dose-only effect, or another doubt; inactive means no such curve, though single readings can be large; an effect the other way counts as inactive or inconclusive.
SMILES,S-ASM inh,HepG2 viability,DT40 TDP1 CPT,TDP1 cell noCPT,IL-1B inflam inh,TGFb SMAD3 inh
O=c1c2[nH]c3ccccc3c2nc(SCc2cccc(F)c2)n1-c1ccccc1,·,-24%,?,23µM*,·,?
Cc1cccc(C)c1NC(=O)C1(C)CSCC(=O)N1CCc1ccc(O)cc1 (stereo not drawn),·,·,24%,3%,8,·
Cc1ccc2c(CC(=O)NCc3ccccc3)coc2c1C,·,-15%,4.1µM*,3.3µM*,·,-12%
NC(CCc1ccccc1)c1csc(Nc2nncc3ccccc23)n1 (stereo not drawn),·,-95%,21µM*,21µM*,?,?
COc1ccc(-c2cc(NC=O)c3ncc(-c4cccc(C(F)(F)F)c4)n3c2)c(OC)c1,·,-35%,18µM*,15µM*,-27,-24%
COc1ccc(CCNC(=O)C2CCCN(c3nc4c(C)cc(C)cc4s3)C2)cc1OC (stereo not drawn),·,-16%,21µM*,13µM*,·,-6%
O=[N+]([O-])c1ccc(NNC(=S)Nc2ccccc2)cc1,-4%,-35%,4.5µM*,2.8µM*,-18,?
N#Cc1ccccc1COC(=O)c1cc(S(=O)(=O)N2CCOCC2)ccc1F,·,16%,8%,1%,?,13%
COc1cccc(-n2c(=O)c3sc4ccccc4c3n(CC(=O)Nc3cccc(Cl)c3)c2=O)c1,·,-5%,15%,-21%,·,7.9µM*
Cc1ccc(-c2nn3c(C)nnc3s2)cc1NCc1c(F)cccc1Cl,28%,-10%,18µM*,18µM*,-21,31%
CS(=O)(=O)Nc1ccc2c(c1)OCC(=O)N2Cc1ccccc1,5%,4%,-17%,-4%,2,2%
O=[N+]([O-])c1ccc2c3n([n+]([O-])c2c1)CCN=C3c1ccc(Cl)cc1,-3%,-26%,9.2µM*,15µM*,-14,?
CCOC(=O)C(C)Sc1ccc2nnc(-c3ccc(F)cc3)n2n1 (stereo not drawn),-2%,-9%,?,?,17,-1%
CCc1nn2c(=O)c(S(=O)(=O)Nc3cccc(F)c3)c(C)nc2s1,-1%,-2%,-1%,-10%,43,-5%
Clc1ccc(-c2nc3cc(CN4CCCCC4)ccc3o2)cc1,4%,-3%,?,?,-18,31%
CC(=O)Oc1ccc(C2=NN(c3ccccc3)C(c3ccccc3)C2)cc1 (stereo not drawn),i,-120%,9%,-6%,15,?
Cc1ccc(C)c(NC(=O)C(=O)NCCc2csc3nc(-c4ccccc4C)nn23)c1,·,-18%,?,18µM*,·,-3%
CCN1C(=O)CC2CCCC1C2 (stereo not drawn),5%,2%,-2%,-5%,-7,3%
CCN(CC(=O)Nc1ccc(NC(C)=O)cc1)C(=O)c1ccc(C(=O)c2ccccc2)cc1,-1%,-1%,4%,0%,-3,?
OB(O)c1csc2ccccc12,·,-29%,-4%,11µM*,·,0%
Cc1cccc(OCc2nc(C#N)c(N3CCCC3)o2)c1,1%,5%,7%,-26%,-55*,-4%
CS(=O)(=O)c1ccc(Nc2nc(C(N)COCc3ccccc3)cs2)cc1 (stereo not drawn),·,-2%,21µM*,21µM*,-3,-34%
CCN1C(=O)c2ccccc2S(=O)c2ccc(C(=O)N3CCOCC3)cc21 (stereo not drawn),6%,-13%,-4%,-1%,7,6%
CCOc1ccc(NC(=O)Cc2ccc(NC(=O)N3CCCCc4ccccc43)cc2)cc1,·,-15%,5.2µM*,5.2µM*,·,3%
Cc1ccc(C(=O)NC(=S)Nc2ccc3c(c2)OCCO3)c(C)c1,15%,-39%,?,?,-7,-12%
SMILES,S-ASM inh,HepG2 viability,DT40 TDP1 CPT,TDP1 cell noCPT,IL-1B inflam inh,TGFb SMAD3 inh
CCOC(=O)C1CCN(c2c(NCCC(C)C)c(=O)c2=O)CC1,5%,-5%,-8%,5%,8,2%
Cc1cccc(NC(=O)CSc2nnc3[nH]c(=O)cc(-c4ccccc4)n23)c1C,·,-23%,?,-11%,·,2%
Cc1cc(NC(=O)/C=C/c2ccccc2Cl)n(-c2nc3ccccc3[nH]2)n1,-11%,-7%,?,10µM*,-6,0%
COc1cc(C(=O)NC2CCCc3c2cnn3-c2ccccc2F)cc(OC)c1OC (stereo not drawn),3%,-12%,10µM*,2.9µM*,-21,-13%
COC(=O)C1=C(\O)CCCC/C=C\1C(=O)O,3%,2.8µM*,1%,0%,8,14%
O=C(Cn1cc2c(n1)CCCCC2)Nc1c(F)cc(F)cc1Br,3%,12%,-20%,-15%,14,8%
NC(=O)c1c(NC(=O)COC(=O)c2ccc(O)c(Cl)c2)sc2c1CCCC2,-1%,1%,26µM*,?,55,0%
O=C(Cn1ncc2c(=O)oc3ccccc3c21)NCc1ccc(Cl)cc1,·,6%,-1%,-6%,·,-2%
c1ccc(CN2CCC3CC2c2ccc(N4CCOCC4)cc23)cc1 (stereo not drawn),·,1%,-10%,-30%,3,1%
CC(=O)c1ccc(S(=O)(=O)N(C)CC(=O)N2CCCCCC2)cc1,0%,2%,-16%,4%,-2,0%
O=C(/C=C/c1ccc(F)cc1)Nc1ccc(S(=O)(=O)N2CCOCC2)cc1,-14%,-4%,?,-5%,-14,0%
Cc1ccccc1OCc1nc2c3c(ncn2n1)-c1ccccc1CC31CCCC1,-7%,13%,?,15µM*,-3,5%
COc1ccc(/C=N/NC(=O)c2cc(C)oc2C)cc1OCc1ccccc1,-5%,-10%,?,?,-24,-7%
CC(CC(=O)Nc1ccc(C(N)=O)cc1)c1ccccc1 (stereo not drawn),4%,-1%,-29%,-21%,0,0%
CCN(CC)CCNc1ccnc2cc(Cl)ccc12,2%,-38%,-21%,-22%,-56*,-15%
COc1ccc(OCCn2c(C)nc3ccccc32)cc1,·,-23%,?,?,?,3%
Cc1cc(-c2ccc(C)c(S(=O)(=O)NCc3cccs3)c2)on1,·,-18%,12µM*,15µM*,·,0%
Cc1cc(C)cc(OCC(=O)N(Cc2ccc(Cl)cc2)C2CCS(=O)(=O)C2)c1 (stereo not drawn),·,-26%,?,?,·,?
